According to PubChem BioAssay (NCATS):
Inconclusive results are not listed. Activity calls are given as the source filed them. Calls come from the whole dose curve; as a rule, active = well fitted inhibition curve with a large enough effect; inconclusive = small, poorly fitted or top-dose-only effect; inactive = flat fitted curve, though single readings scatter.

These compounds were tested against Dual specificity protein kinase CLK4 (Homo sapiens) (UniProt Q9HAZ1) (assay: qHTS Assay for Inhibitors of CDC-like Kinase 4 (Kinase-Glo Assay) (AID 1770; note: nearly all actives have a fitted effect of over 65% in size)). Details: recombinant Clk4, Kinase-Glo ATP depletion luminescence; series mostly up to 66.7 µM; activity, negative = inhibition: at the top concentration.
Sequence of Dual specificity protein kinase CLK4 (Homo sapiens) (Q9HAZ1 whole entry, looked up): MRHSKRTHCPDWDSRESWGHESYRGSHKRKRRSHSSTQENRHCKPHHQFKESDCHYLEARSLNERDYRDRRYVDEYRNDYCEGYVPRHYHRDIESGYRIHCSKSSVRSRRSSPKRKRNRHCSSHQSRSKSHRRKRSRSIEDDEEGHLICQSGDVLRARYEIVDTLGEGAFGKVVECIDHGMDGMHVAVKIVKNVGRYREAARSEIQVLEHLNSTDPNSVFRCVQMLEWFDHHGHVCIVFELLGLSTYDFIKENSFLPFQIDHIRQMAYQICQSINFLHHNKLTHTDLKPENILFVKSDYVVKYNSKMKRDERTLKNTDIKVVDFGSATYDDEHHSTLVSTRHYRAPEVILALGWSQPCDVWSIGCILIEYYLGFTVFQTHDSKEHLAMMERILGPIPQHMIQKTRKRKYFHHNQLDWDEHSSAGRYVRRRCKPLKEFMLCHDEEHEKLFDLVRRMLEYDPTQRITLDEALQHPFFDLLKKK
Method: NIH Molecular Libraries Probe Production Centers Network [MLPCN] NIH Chemical Genomics Center [NCGC] MLPCN Grant: 1R03MH084827-01 Assay Submitter (PI): Tom Misteli NCGC Assay Overview: Clk4 (Invitrogen, cat# PV3839) was assayed using ATP and the RS repeat peptide (AnaSpec cat # 61722) as substrates. Following the Clk4 reaction, the remaining ATP levels were detected using Promega Kinase-Glo technology wherein the remaining ATP from the kinase reaction is detected using Ultra-Glo luciferase and D-luciferin which generates a bioluminescence signal from the ATP. The positive control for the assay was TG003 (Sigma-Aldrich, cat# 300801-52-9) which has been described as an inhibitor of Clk 4[1].
NCGC Assay Protocol Summary: Two uL/well of substrate-buffer solution (100 uM RS peptide, 1 uM ATP, 25 mM Tris pH7.5, 10 mM MgCl2, 0.5 mM EGTA, 2.5 mM DTT, 0.01% Triton X-100 final concentration) was dispensed into 1536-well, assay plates (Greiner, solid white medium-binding plates) with Aurora Discovery BioRAPTR Flying Reagent Dispenser (FRD; Beckton-Dickenson). Using a Kalypsys pin tool equipped with a 1536-pin tool, 23 nL of compound solution was transferred to the assay plate. One uL/ well Clk4-buffer solution (25 nM Clk4, 25 mM Tris pH 7.5, 10 mM MgCl2, 0.5 mM EGTA, 2.5 mM DTT, 0.01% Triton X-100, final concentrations) was then added using the FRD yielding a total kinase reaction volume of 3 uL/ well. After 4.5 hours of room temperature incubation, 3 uL Kinase-Glo reagent was added for a final assay volume of 6 uL/ well. Luminescence was detected with the ViewLux plate reader (Perkin Elmer, Waltham, MA) after 5 min incubation using a 5 second exposure time and 2x binning.
% is set by controls: 0 for no effect and ±100 for the full control effect; potency is the fitted concentration of half-maximal effect.

Structure (SMILES)	activity, negative = inhibition	Potency
CS(=O)(=O)Nc1cccc(-c2cncnc2NCc2cccnc2)c1	-17% (inactive)	
COc1cccc(-c2nccc(NCc3ccc(OC)cc3OC)n2)c1		31.6 µM (active)
COc1ccc(-c2nc3cnc(OC)nc3n(CCc3ccccc3)c2=O)cc1	0.0013% (inactive)	
Cc1cnc(CNc2cc(-c3ccccc3C(F)(F)F)ncn2)cn1	-28.3% (inactive)	
COc1ccccc1-c1ccc2ncnc(NC3CC3)c2c1		11.2 µM (active)
COCCn1c(=O)c(-c2ccccc2)nc2cnc(N(C)C)nc21	-5.3% (inactive)	
CN(C)c1ncc2nc(-c3ccc(Cl)cc3)c(=O)n(CCC#N)c2n1	0.975% (inactive)	
c1ccc(CNc2nc(-c3ccc4c(c3)OCO4)nc3ccccc23)cc1	-17.3% (inactive)	
CN1CCN(c2ncncc2-c2ccoc2)CC1	-7.16% (inactive)	
COc1ncc2nc(-c3cn(C)c4ccccc34)c(=O)n(CCC#N)c2n1	-6.88% (inactive)	
CCNc1ncc2nc(-c3ccccc3)c(=O)n(Cc3cccc(OC)c3)c2n1	-6.15% (inactive)	
CN1CCN(c2ncncc2-c2ccc(N(C)C)cc2)CC1	-25.3% (inactive)	
COc1ncc2ncc(=O)n(CCc3ccccc3)c2n1		14.1 µM (active)
CC(=O)NCCNc1ncnc2ccc(-c3ccccc3C#N)cc12		14.1 µM (active)
Cn1cc(-c2nc3cnc(N4CCNCC4)nc3n(Cc3ccc(F)cc3)c2=O)c2ccccc21	1.27% (inactive)	
COCCn1c(=O)c(-c2ccc(Cl)cc2)nc2cnc(N(C)C)nc21	-9.89% (inactive)	
Cc1noc(C)c1-c1cncnc1Nc1ccccc1	-1.63% (inactive)	
COc1ccc2[nH]cc(CCNc3ccnc(-c4ccoc4)n3)c2c1		14.1 µM (active)
CN(C)c1ncc2nc(-c3ccc(Cl)cc3)c(=O)n(C[C@H]3CCCO3)c2n1	1.21% (inactive)	
COCCn1c(=O)c(-c2ccc(OC)cc2)nc2cnc(N3CCN(C)CC3)nc21	-0.202% (inactive)	

Structure (SMILES)	activity, negative = inhibition	Potency
COc1ccc2[nH]cc(CCNc3ccnc(-c4ccc(C(=O)N(C)C)cc4)n3)c2c1	-25.8% (inactive)	
COc1ccc(-c2nc3cncnc3n(-c3ccccc3)c2=O)cc1	-15.2% (inactive)	
COc1cccc(Cn2c(=O)c(-c3cn(C)c4ccccc34)nc3cnc(OC)nc32)c1	0.233% (inactive)	
COc1ccc(-c2nc3cnc(N(C)C)nc3n(Cc3ccc(F)cc3)c2=O)cc1	-1.2% (inactive)	
CS(=O)(=O)Nc1cccc(-c2nccc(NCc3cccs3)n2)c1		28.2 µM (active)
COCCn1c(=O)c(-c2cccc(C#N)c2)nc2cnc(N3CCOCC3)nc21	-24.8% (inactive)	
N#CCCn1c(=O)cnc2cnc(Oc3cccc(Cl)c3)nc21	-18.9% (inactive)	
COc1cccc(Cn2c(=O)c(-c3cccs3)nc3cnc(OCc4ccccc4)nc32)c1	-0.426% (inactive)	
COc1ccc(-c2nc3cnc(N4CCOCC4)nc3n(Cc3cccc(OC)c3)c2=O)cc1	-0.239% (inactive)	
COc1ccc2[nH]cc(CCNc3ncnc4ccc(-c5c(C)noc5C)cc34)c2c1		7.94 µM (active)
CN(C)c1ncc2nc(CCc3ccccc3)c(=O)n(C3CC3)c2n1	-7.81% (inactive)	
COc1ccc(-n2c(=O)c(CCc3ccccc3)nc3cnc(N4CCN(C)CC4)nc32)cc1	1.24% (inactive)	
COc1cccc(Cn2c(=O)c(-c3ccc(F)cc3)nc3cnc(N4CCOCC4)nc32)c1	-16.8% (inactive)	
COc1cccc(Cn2c(=O)c(C)nc3cnc(Nc4cccc(OC)c4)nc32)c1	-10.9% (inactive)	
CCNc1ncc2nc(-c3cn(C)c4ccccc34)c(=O)n(Cc3ccc(F)cc3)c2n1	-5.49% (inactive)	
COc1ncc2ncc(=O)n(C3CC3)c2n1	-11.9% (inactive)	
COc1cccc(-c2cc(NCc3cccnc3)ncn2)c1		14.1 µM (active)
CN(C)c1ncnc2ccc(-c3ccc4c(c3)OCO4)cc12		0.199 µM (active)
O=c1c(-c2cccc(Cl)c2)nc2cncnc2n1Cc1ccccc1	-7.35% (inactive)	
COc1cccc(Cn2c(=O)c(-c3cc(F)cc(F)c3)nc3cnc(N4CCOCC4)nc32)c1	-3.15% (inactive)	
